Results filed as inconclusive are left out. A call without a number means that no potency is given here. Unmarked numbers belong to inactive results. Calls of active or inactive are those of the source. Unless noted, calls come from the whole dose curve; as a rule, active = well fitted curve in the direction sought with a large enough effect; inconclusive = small, poorly fitted or top-dose-only effect, or another doubt; inactive = no such curve, though single readings can be large; an effect the other way counts as inactive or inconclusive.
What was measured:
[1] = molecular target: ATP-dependent 6-phosphofructokinase (Trypanosoma brucei brucei) (UniProt O15648); assay: qHTS Assay to Find Inhibitors of T. brucei phosphofructokinase: hit validation (AID 492961);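 note: luminescence reports ADP formed as PFK phosphorylates fructose-6-phosphate with ATP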
Procedure, shortened: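 Percent activity derived from corrected luminescence, normalized between 0x and 1x enzyme controls, then fitted to concentration-response curves. Conditions: 1.25 nM PFK, 0.1 mM ATP, 0.5 mM F6P, 45 min RT.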

[2] = molecular target: Ubiquitin carboxyl-terminal hydrolase 1 (Homo sapiens) (UniProt O94782); assay: Inhibitors of USP1/UAF1: Pilot qHTS (AID 504865);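 note: rhodamine fluorescence freed from ubiquitin-rhodamine substrate followed over time; top concentration of the series differs between compounds; nearly all actives have a fitted effect of over 35% in size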
Procedure, shortened: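 In 50mM HEPES pH 7.8 containing 0.5mM EDTA, 1mM TCEP, 0.1 mg/ml BSA and 0.01% Tween-20, 1nM USP1/UAF1 is exposed to compound for 15 min, then Ub-Rho (150nM final) is added and fluorescence is read over time.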

[3] = molecular target: Luciferin 4-monooxygenase (Photinus pyralis) (UniProt P08659); assay: Biochemical firefly luciferase enzyme assay for NPC (AID 624030);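 note: purified P. pyralis luciferase at 10 nM with luciferin and ATP substrate; nearly all actives have a fitted effect of over 70% in size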
Procedure, shortened: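 Counter-screen for direct inhibition of the luciferase enzyme by approved-drug library compounds, run at 10 nM enzyme in 50 mM Tris acetate (final). Luminescence was read within 5 min of enzyme-buffer addition and normalized to PTC124 versus DMSO (0%).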

[4] = S16 Schwann cell viability assay (CellTiter-Glo assay) (AID 624031);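 note: cellular ATP luminescence as a viability measure; nearly all actives have a fitted effect of over 70% in size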
Procedure, shortened: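 Untransfected S16 rat Schwann cells; compound 24 h, 37 °C/5% CO2; CellTiter-Glo ATP luminescence. % activity vs no-cell wells and DMSO controls (0%); concentration-effect curves classed by r2, response magnitude, activity.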

[5] = S16 Schwann cell PMP22 intronic element beta-lactamase assay (AID 624044; calls by dose curve; note: potency is the fitted concentration of half-maximal effect; nearly all actives have a fitted effect of over 15% in size)
Procedure, shortened: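 Rat S16 Schwann cells with beta-Lac driven by a PMP22 intronic element, compound-treated 24 h at 37 °C. LiveBLAzer FRET B/G read: 460 nm normalized to potassium clavulanate vs DMSO; 535 nm FRET as viability; concentration-effect curves classified.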

Furin (Homo sapiens) = Furin (Homo sapiens) (UniProt P09958); assay: Furin counterscreen qHTS for Zika virus inhibitors (AID 1347149);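 note: purified recombinant full-length human furin enzyme at 5 nM; fluorescence gain from furin cutting a BOC-RVRR-AMC peptide substrate over 15 min; top concentration of the series differs between compounds; nearly all actives have a fitted effect of over 70% in size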
Procedure, shortened: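 Fluorogenic cleavage of BOC-RVRR-AMC (2 microM final, Km ~15 µM) was monitored (ex 340, em 450 nm) at 37C after 15 min RT preincubation of 5 nM furin with compounds in HEPES pH 7.0 buffer with CaCl2 and Triton X-100. Percent inhibition was fitted to a 4-parameter Hill curve.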

[6] = tested on: Zika virus NS2B-NS3 protease (unlinked); assay: Optimization of GU AMC qHTS for Zika virus inhibitors: Unlinked NS2B-NS3 protease assay (AID 1347151); note: nearly all actives have a fitted effect of over 80% in size
Procedure, shortened: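 Unlinked protease (25 nM final); buffer 10 mM Tris-HCl pH 8.0 + 0.01% Tween 20; AMC substrate; 15 min RT, dark; Δfluorescence normalized to no-inhibitor/no-enzyme controls; 4-parameter Hill fit.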

[7] = Vero cells viability qHTS for Zika virus inhibitors (AID 1347167)
Procedure, shortened: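 Counter-screen for cytotoxicity of hits from NS2B-NS3 protease qHTS. Overnight-attached cells (2.5 x 10^5 cells/mL, DMEM/4% FBS) were dosed in titration, incubated 24 to 48 hours, then assayed by CellTiter Glo.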

[8] = qHTS profiling for inhibitors of Plasmodium falciparum proliferation (AID 504749); note: nearly all actives have a fitted effect of over 60% in size; note: potency is the fitted concentration of half-maximal effect; conditions: P. falciparum in erythrocytes, SYBR Green DNA, 72 h, at 28.7 µM (top of the series)
Procedure, shortened: (§1)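 P. falciparum-infected erythrocytes (0.3% parasitemia, 2.5% hematocrit final) were exposed to compounds for 72 h at 37 C in 5% CO2, then lysed with SYBR Green buffer overnight at room temperature; parasite DNA fluorescence was normalized to artemisinin and DMSO controls.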

3D7 = assay: as above; conditions: P. falciparum in erythrocytes, SYBR Green DNA, 72 h; series mostly up to 28.7 µM
Procedure, shortened: as §1

AS120 = assay: as above; conditions: P. falciparum in erythrocytes, SYBR Green DNA, 72 h; series mostly up to 28.7 µM
Procedure, shortened: as §1

ATS95 = assay: as above; conditions: P. falciparum in erythrocytes, SYBR Green DNA, 72 h; series mostly up to 28.7 µM
Procedure, shortened: as §1

C2A = assay: as above; conditions: P. falciparum in erythrocytes, SYBR Green DNA, 72 h; series mostly up to 28.7 µM
Procedure, shortened: as §1

CP185 = assay: as above; conditions: P. falciparum in erythrocytes, SYBR Green DNA, 72 h; series mostly up to 28.7 µM
Procedure, shortened: as §1

CP191 = assay: as above; conditions: P. falciparum in erythrocytes, SYBR Green DNA, 72 h; series mostly up to 28.7 µM
Procedure, shortened: as §1

CP192 = assay: as above; conditions: P. falciparum in erythrocytes, SYBR Green DNA, 72 h; series mostly up to 28.7 µM
Procedure, shortened: as §1

CP201 = assay: as above; conditions: P. falciparum in erythrocytes, SYBR Green DNA, 72 h; series mostly up to 28.7 µM
Procedure, shortened: as §1

CP211 = assay: as above; conditions: P. falciparum in erythrocytes, SYBR Green DNA, 72 h; series mostly up to 28.7 µM
Procedure, shortened: as §1

CP215 = assay: as above; conditions: P. falciparum in erythrocytes, SYBR Green DNA, 72 h; series mostly up to 28.7 µM
Procedure, shortened: as §1

CP237 = assay: as above; conditions: P. falciparum in erythrocytes, SYBR Green DNA, 72 h; series mostly up to 28.7 µM
Procedure, shortened: as §1

CP238 = assay: as above; conditions: P. falciparum in erythrocytes, SYBR Green DNA, 72 h; series mostly up to 28.7 µM
Procedure, shortened: as §1

CP247 = assay: as above; conditions: P. falciparum in erythrocytes, SYBR Green DNA, 72 h; series mostly up to 28.7 µM
Procedure, shortened: as §1

CP250 = assay: as above; conditions: P. falciparum in erythrocytes, SYBR Green DNA, 72 h; series mostly up to 28.7 µM
Procedure, shortened: as §1

CP252 = assay: as above; conditions: P. falciparum in erythrocytes, SYBR Green DNA, 72 h; series mostly up to 28.7 µM
Procedure, shortened: as §1

CP256 = assay: as above; conditions: P. falciparum in erythrocytes, SYBR Green DNA, 72 h; series mostly up to 28.7 µM
Procedure, shortened: as §1

CP262 = assay: as above; conditions: P. falciparum in erythrocytes, SYBR Green DNA, 72 h; series mostly up to 28.7 µM
Procedure, shortened: as §1

CP266 = assay: as above; conditions: P. falciparum in erythrocytes, SYBR Green DNA, 72 h; series mostly up to 28.7 µM
Procedure, shortened: as §1

CP269 = assay: as above; conditions: P. falciparum in erythrocytes, SYBR Green DNA, 72 h; series mostly up to 28.7 µM
Procedure, shortened: as §1

CP291 = assay: as above; conditions: P. falciparum in erythrocytes, SYBR Green DNA, 72 h; series mostly up to 28.7 µM
Procedure, shortened: as §1

CP305 = assay: as above; conditions: P. falciparum in erythrocytes, SYBR Green DNA, 72 h; series mostly up to 28.7 µM
Procedure, shortened: as §1

CP315 = assay: as above; conditions: P. falciparum in erythrocytes, SYBR Green DNA, 72 h; series mostly up to 28.7 µM
Procedure, shortened: as §1

CP325 = assay: as above; conditions: P. falciparum in erythrocytes, SYBR Green DNA, 72 h; series mostly up to 28.7 µM
Procedure, shortened: as §1

CP329 = assay: as above; conditions: P. falciparum in erythrocytes, SYBR Green DNA, 72 h; series mostly up to 28.7 µM
Procedure, shortened: as §1

DFO2036 = assay: as above; conditions: P. falciparum in erythrocytes, SYBR Green DNA, 72 h; series mostly up to 28.7 µM
Procedure, shortened: as §1

DIV30 = assay: as above; conditions: P. falciparum in erythrocytes, SYBR Green DNA, 72 h; series mostly up to 28.7 µM
Procedure, shortened: as §1

Dd2 = assay: as above; conditions: P. falciparum in erythrocytes, SYBR Green DNA, 72 h; series mostly up to 28.7 µM
Procedure, shortened: as §1

ECU = assay: as above; conditions: P. falciparum in erythrocytes, SYBR Green DNA, 72 h; series mostly up to 28.7 µM
Procedure, shortened: as §1

FAB9 = assay: as above; conditions: P. falciparum in erythrocytes, SYBR Green DNA, 72 h; series mostly up to 28.7 µM
Procedure, shortened: as §1

HB3 = assay: as above; conditions: P. falciparum in erythrocytes, SYBR Green DNA, 72 h; series mostly up to 28.7 µM
Procedure, shortened: as §1

JCK = assay: as above; conditions: P. falciparum in erythrocytes, SYBR Green DNA, 72 h; series mostly up to 28.7 µM
Procedure, shortened: as §1

PC15 = assay: as above; conditions: P. falciparum in erythrocytes, SYBR Green DNA, 72 h; series mostly up to 28.7 µM
Procedure, shortened: as §1

PC26 = assay: as above; conditions: P. falciparum in erythrocytes, SYBR Green DNA, 72 h; series mostly up to 28.7 µM
Procedure, shortened: as §1

PC49 = assay: as above; conditions: P. falciparum in erythrocytes, SYBR Green DNA, 72 h; series mostly up to 28.7 µM
Procedure, shortened: as §1

SC27B = assay: as above; conditions: P. falciparum in erythrocytes, SYBR Green DNA, 72 h; series mostly up to 28.7 µM
Procedure, shortened: as §1

TAB113 = assay: as above; conditions: P. falciparum in erythrocytes, SYBR Green DNA, 72 h; series mostly up to 28.7 µM
Procedure, shortened: as §1

TAB165 = assay: as above; conditions: P. falciparum in erythrocytes, SYBR Green DNA, 72 h; series mostly up to 28.7 µM
Procedure, shortened: as §1

W2 = assay: as above; conditions: P. falciparum in erythrocytes, SYBR Green DNA, 72 h; series mostly up to 28.7 µM
Procedure, shortened: as §1

Chain of Luciferin 4-monooxygenase (Photinus pyralis) (P08659 whole entry, looked up): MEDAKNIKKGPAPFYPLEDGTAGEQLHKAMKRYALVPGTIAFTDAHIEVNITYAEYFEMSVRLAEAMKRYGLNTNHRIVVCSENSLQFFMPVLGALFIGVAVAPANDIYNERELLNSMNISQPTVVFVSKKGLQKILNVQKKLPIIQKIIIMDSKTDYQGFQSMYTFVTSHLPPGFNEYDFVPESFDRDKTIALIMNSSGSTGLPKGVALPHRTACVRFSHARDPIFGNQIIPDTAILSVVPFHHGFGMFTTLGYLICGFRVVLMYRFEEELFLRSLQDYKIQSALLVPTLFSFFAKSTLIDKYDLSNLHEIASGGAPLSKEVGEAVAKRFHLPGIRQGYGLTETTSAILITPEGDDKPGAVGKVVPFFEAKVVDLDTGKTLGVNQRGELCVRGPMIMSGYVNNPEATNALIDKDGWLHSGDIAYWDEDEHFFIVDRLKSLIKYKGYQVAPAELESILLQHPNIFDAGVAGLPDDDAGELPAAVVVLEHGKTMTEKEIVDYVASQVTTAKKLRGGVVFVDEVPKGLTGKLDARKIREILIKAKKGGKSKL
Chain of Furin (Homo sapiens) (P09958 whole entry, looked up): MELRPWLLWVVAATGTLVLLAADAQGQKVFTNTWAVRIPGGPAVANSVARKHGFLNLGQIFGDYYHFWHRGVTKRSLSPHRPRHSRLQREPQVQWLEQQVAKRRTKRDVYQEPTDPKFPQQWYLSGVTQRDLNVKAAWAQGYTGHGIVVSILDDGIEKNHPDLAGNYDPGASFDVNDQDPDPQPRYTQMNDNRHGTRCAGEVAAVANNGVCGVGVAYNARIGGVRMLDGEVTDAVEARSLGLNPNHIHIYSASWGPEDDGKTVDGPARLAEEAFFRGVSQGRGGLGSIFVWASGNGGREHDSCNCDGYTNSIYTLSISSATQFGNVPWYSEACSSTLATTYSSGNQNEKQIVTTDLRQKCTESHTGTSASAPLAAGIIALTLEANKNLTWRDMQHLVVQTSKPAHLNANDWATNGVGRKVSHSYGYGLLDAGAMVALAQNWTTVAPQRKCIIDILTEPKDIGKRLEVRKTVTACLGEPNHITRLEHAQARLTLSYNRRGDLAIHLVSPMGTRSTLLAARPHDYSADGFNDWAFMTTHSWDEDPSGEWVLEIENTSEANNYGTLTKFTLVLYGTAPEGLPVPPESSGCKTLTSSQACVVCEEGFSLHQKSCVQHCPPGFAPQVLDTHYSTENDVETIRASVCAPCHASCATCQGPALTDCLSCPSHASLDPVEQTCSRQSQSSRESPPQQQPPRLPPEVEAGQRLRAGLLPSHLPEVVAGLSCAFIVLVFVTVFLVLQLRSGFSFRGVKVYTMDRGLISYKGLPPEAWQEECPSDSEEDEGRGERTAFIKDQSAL
Chain of Ubiquitin carboxyl-terminal hydrolase 1 (Homo sapiens) (O94782 whole entry, looked up): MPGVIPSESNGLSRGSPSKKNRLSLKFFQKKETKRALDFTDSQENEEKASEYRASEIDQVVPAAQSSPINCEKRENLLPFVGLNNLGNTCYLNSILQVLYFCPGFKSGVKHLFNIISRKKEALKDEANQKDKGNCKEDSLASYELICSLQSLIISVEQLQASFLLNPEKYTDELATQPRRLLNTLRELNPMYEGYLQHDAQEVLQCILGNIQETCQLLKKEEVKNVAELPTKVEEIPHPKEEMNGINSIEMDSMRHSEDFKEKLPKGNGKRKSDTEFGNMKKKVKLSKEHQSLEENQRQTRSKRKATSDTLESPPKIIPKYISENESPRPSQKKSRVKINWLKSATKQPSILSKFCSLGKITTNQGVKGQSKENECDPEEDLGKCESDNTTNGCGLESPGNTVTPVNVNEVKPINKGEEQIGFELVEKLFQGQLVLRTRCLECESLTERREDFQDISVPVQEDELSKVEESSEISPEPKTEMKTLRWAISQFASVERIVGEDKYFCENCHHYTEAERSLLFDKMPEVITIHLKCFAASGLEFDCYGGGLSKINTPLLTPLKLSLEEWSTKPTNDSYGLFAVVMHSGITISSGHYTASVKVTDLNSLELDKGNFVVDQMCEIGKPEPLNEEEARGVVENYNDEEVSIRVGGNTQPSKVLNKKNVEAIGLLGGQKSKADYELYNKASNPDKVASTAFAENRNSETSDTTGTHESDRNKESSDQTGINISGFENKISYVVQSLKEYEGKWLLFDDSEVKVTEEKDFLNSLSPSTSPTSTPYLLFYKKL
Chain of ATP-dependent 6-phosphofructokinase (Trypanosoma brucei brucei) (O15648 whole entry, looked up): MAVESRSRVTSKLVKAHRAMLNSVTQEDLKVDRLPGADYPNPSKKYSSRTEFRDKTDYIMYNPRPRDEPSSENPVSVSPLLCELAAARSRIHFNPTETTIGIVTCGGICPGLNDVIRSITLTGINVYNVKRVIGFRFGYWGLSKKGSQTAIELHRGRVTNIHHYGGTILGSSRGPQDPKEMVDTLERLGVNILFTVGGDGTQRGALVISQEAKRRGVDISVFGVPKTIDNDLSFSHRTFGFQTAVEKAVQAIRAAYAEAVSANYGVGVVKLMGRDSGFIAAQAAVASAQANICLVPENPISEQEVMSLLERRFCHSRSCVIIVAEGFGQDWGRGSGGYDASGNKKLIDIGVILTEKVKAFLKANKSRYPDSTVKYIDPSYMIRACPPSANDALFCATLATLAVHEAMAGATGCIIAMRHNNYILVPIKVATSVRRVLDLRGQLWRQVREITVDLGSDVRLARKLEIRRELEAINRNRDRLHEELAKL

SMILES: O=C1c2cccc3c2[C@@H](CCC3)CN1[C@@H]1CN2CCC1CC2
- outcome [1]: inactive
- Potency [2]: inactive
- Potency [3]: inactive
- outcome [4]: inactive
- Potency [5]: 11.2 µM (active)
- Potency (Furin (Homo sapiens)): inactive
- Potency [6]: inactive
- Potency [7]: inactive
- activity, negative = inhibition ([8]; parasite line A): -7.65%
- activity, negative = inhibition ([8]; parasite line B): 6.33%
- Potency (3D7): inactive
- Potency (AS120): inactive
- Potency (ATS95): inactive
- Potency (C2A): inactive
- Potency (CP185): inactive
- Potency (CP191): inactive
- Potency (CP192): inactive
- Potency (CP201): inactive
- Potency (CP211): inactive
- Potency (CP215): inactive
- Potency (CP237): 10 µM (active)
- Potency (CP238): inactive
- Potency (CP247): inactive
- Potency (CP250): inactive
- Potency (CP252): inactive
- Potency (CP256): inactive
- Potency (CP262): inactive
- Potency (CP266): inactive
- Potency (CP269): inactive
- Potency (CP291): inactive
- Potency (CP305): inactive
- Potency (CP315): inactive
- Potency (CP325): inactive
- Potency (CP329): inactive
- Potency (DFO2036): inactive
- Potency (DIV30): inactive
- Potency (Dd2): 12.6 µM (active)
- Potency (ECU): inactive
- Potency (FAB9): inactive
- Potency (HB3): inactive
- Potency (JCK): inactive
- Potency (PC15): inactive
- Potency (PC26): inactive
- Potency (PC49): inactive
- Potency (SC27B): inactive
- Potency (TAB113): inactive
- Potency (TAB165): inactive
- Potency (W2): 6.75 µM (active)

From PubChem BioAssay (NCATS)
